Substitutions are numbered along the chain they refer to.

Common to all, as to assay: yeast three-hybrid, YBZ-1, SC-Leu-His + 0.5 mM 3-AT, 4 days
Common to all, as to conditions: tags: N-Gal4 AD-HA kept; label: inside an RPR1-promoter hybrid RNA with tandem MS2 sites; ssRNA

One assay deals with T1, PUM1 PUF domain R6-IYV (Homo sapiens, UniProt Q14671 828-1176, N1043I;Q1047V).
T1 sequence: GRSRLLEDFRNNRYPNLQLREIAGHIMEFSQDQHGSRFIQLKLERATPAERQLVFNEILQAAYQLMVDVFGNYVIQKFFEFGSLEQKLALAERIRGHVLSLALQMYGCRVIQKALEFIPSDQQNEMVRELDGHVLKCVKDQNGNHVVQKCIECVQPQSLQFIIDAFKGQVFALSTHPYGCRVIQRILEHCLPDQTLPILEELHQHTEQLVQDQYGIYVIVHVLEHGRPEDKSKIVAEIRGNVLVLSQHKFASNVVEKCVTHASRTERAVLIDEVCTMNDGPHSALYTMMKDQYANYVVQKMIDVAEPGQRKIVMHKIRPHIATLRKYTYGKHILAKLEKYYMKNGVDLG
In outline: (§1)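 Pumilio-1 PUF domain libraries, randomized (NNK) at the three base-contacting residues of each repeat, were co-expressed with matching RNA elements from a centromeric plasmid in strain YBZ-1 (LexA–MS2 coat fusion, HIS3 reporter). Transformants were plated on SC-Leu (input) and SC-Leu-His + 0.5 mM 3-AT (selection) for four days, and repeat regions were PCR-amplified and Illumina-sequenced. The interaction score is the log2 change in variant frequency from input to selection, with pseudocount 1 where absent.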

The target in another assay is T2, PUM1 PUF domain R6-CFC (Homo sapiens, UniProt Q14671 828-1176, N1043C;Y1044F;Q1047C).
T2 sequence: T1 sequence with I216C, Y217F, V220C
Summed up:
as §1

In the next assay the target is PUM1 PUF domain R5-KHG (Homo sapiens, UniProt Q14671 828-1176, C1007K;R1008H;Q1011G). Summed up: as §1
The target in a further assay is PUM1 PUF domain R4-DHE (Homo sapiens, UniProt Q14671 828-1176, N971D;Q975E). In outline:
as §1

A further assay deals with PUM1 PUF domain R4-SWG (Homo sapiens, UniProt Q14671 828-1176, N971S;H972W;Q975G). In outline: as §1
The target in the next assay is PUM1 PUF domain R7-RCQ (Homo sapiens, UniProt Q14671 828-1176, S1079R;N1080C;E1083Q). Summed up: as §1
In the next assay the target is PUM1 PUF domain R5-QKC (Homo sapiens, UniProt Q14671 828-1176, C1007Q;R1008K;Q1011C). Summed up:
as §1

For a further assay, the target named is PUM1 PUF domain R2-EWT (Homo sapiens, UniProt Q14671 828-1176, N899E;Y900W;Q903T). In outline: as §1

For the sequence “GGCUAGAACUAGUGGAUCCCCCGGCGCCCGGCGGCUCGAGCCCGGGUAAGUGUAAAUAGUCUGCAUGCCGCCGGGCGCCAUGCCUGCAGGUCGACUCUAGAAAACAUG”, the binding signal was 2.91 log2 enrichment (interaction score) in the assay with PUM1 PUF domain R6-IYV, 1.34 log2 enrichment (interaction score) with PUM1 PUF domain R6-CFC and 3.79 log2 enrichment (interaction score) with PUM1 PUF domain R5-KHG.

“GGCUAGAACUAGUGGAUCCCCCGGCGCCCGGCGGCUCGAGCCCGGGUAAGUGAAAAUAGUCUGCAUGCCGCCGGGCGCCAUGCCUGCAGGUCGACUCUAGAAAACAUG”: the binding signal in the assay with PUM1 PUF domain R6-CFC is 4.06 log2 enrichment (interaction score).

As for “GGCUAGAACUAGUGGAUCCCCCGGCGCCCGGCGGCUCGAGCCCGGGUAAGUGUACAUAGUCUGCAUGCCGCCGGGCGCCAUGCCUGCAGGUCGACUCUAGAAAACAUG”, the binding signal with PUM1 PUF domain R4-DHE is 2.01 log2 enrichment (interaction score).

Regarding “GGCUAGAACUAGUGGAUCCCCCGGCGCCCGGCGGCUCGAGCCCGGGUAAGUGUAUAUAGUCUGCAUGCCGCCGGGCGCCAUGCCUGCAGGUCGACUCUAGAAAACAUG”, the binding signal is 4.57 log2 enrichment (interaction score) in the assay with PUM1 PUF domain R4-DHE and 2.5 log2 enrichment (interaction score) with PUM1 PUF domain R4-SWG.

As to “GGCUAGAACUAGUGGAUCCCCCGGCGCCCGGCGGCUCGAGCCCGGGUAAGUCUAAAUAGUCUGCAUGCCGCCGGGCGCCAUGCCUGCAGGUCGACUCUAGAAAACAUG”, the binding signal with PUM1 PUF domain R7-RCQ is 2.3 log2 enrichment (interaction score).

Regarding “GGCUAGAACUAGUGGAUCCCCCGGCGCCCGGCGGCUCGAGCCCGGGUAAGUGUUAAUAGUCUGCAUGCCGCCGGGCGCCAUGCCUGCAGGUCGACUCUAGAAAACAUG”, in the assay with PUM1 PUF domain R5-QKC, the binding signal is 3.74 log2 enrichment (interaction score).

On to “GGCUAGAACUAGUGGAUCCCCCGGCGCCCGGCGGCUCGAGCCCGGGUAAGUGUAAAAAGUCUGCAUGCCGCCGGGCGCCAUGCCUGCAGGUCGACUCUAGAAAACAUG”, for which, in the assay with PUM1 PUF domain R2-EWT, the binding signal is 2.39 log2 enrichment (interaction score).

For the origin of these results see PMC8384837, “Expanding the binding specificity for RNA recognition by a PUF domain”.
